In experiment [1] the test system is Plasmodium falciparum Sir2 (PF13_0152, Sir2A). Nature of the experiment: Plasmodium falciparum Sir2A binding compounds – biochemical, small-molecule microarray, 635 nm fluorescence, primary screen (AID 1098).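 Further: score merges spot fluorescence intensity with its signal-to-noise ratio.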 Particulars: fluorescence 635 nm, higher = more signal.
Experiment [2] can be described thus: probe aDKK1 binding to arrayed compounds – biochemical, biotinylated probe, 635/667 nm fluorescence, primary screen (AID 1099).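 Further: score merges 667nm spot fluorescence with signal to noise across triplicate slides.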 Particulars: higher = more signal; small-molecule microarray, probe aDKK1, fluorescence unless noted.
A short description of experiment [3]: probe aCHRDL2 binding to arrayed compounds – biochemical, biotinylated probe, 635/667 nm fluorescence, primary screen (AID 1100). Particulars: higher = more signal; small-molecule microarray, probe aCHRDL2, fluorescence unless noted.
A short description of experiment [4]: change in splice reporter luminescence, either direction, cell-based, HEK293, spliceosome inhibition project, primary screen (AID 1101).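 Further: HEK293 cells carrying a splicing-competent luciferase reporter gene; test concentration not given here.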 Particulars: HEK293 splicing luciferase reporter, 24 h; higher = more signal, called active from +8 up or from −8 down unless noted. For orientation: In a reporter assay the amount or activity of a reporter protein is the signal.

Experiment [5] deals with Fibroblast growth factor 10 (Homo sapiens) (UniProt O15520). The experiment is described as follows: compounds binding fibroblast growth factor 10 – biochemical, small-molecule microarray, 635 nm fluorescence, primary screen (AID 1102). The note with it: FGF10 binding, fluorescence 635 nm, higher = more signal.
Sequence of Fibroblast growth factor 10 (Homo sapiens) (O15520 whole entry, looked up): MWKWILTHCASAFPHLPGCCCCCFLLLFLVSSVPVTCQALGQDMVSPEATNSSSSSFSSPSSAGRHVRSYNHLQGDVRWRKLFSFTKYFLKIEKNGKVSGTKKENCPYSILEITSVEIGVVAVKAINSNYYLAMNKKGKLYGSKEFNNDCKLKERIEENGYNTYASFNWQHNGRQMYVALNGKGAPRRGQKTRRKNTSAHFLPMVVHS
Experiment [6] relates to glycogen synthase kinase-3 (GSK3A per assay name; protocol says GSK3B). Nature of the experiment: compounds binding glycogen synthase kinase-3 – biochemical, small-molecule microarray, 635 nm fluorescence, GSK3A, primary screen (AID 1103). Further: the record names both GSK3A and GSK3B. The note with it: fluorescence 635 nm, higher = more signal.
Experiment [7] addresses Epidermal growth factor receptor (Homo sapiens) (UniProt P00533). The experiment is described as follows: compounds binding epidermal growth factor receptor – biochemical, small-molecule microarray, 635 nm fluorescence, primary screen (AID 1104).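 Further: score merges 667 nm emission intensity with spot signal to noise over triplicate slides.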 The note with it: EGFR binding, higher = more signal.
In experiment [8] the target is Follistatin-related protein 3 (Homo sapiens) (UniProt O95633). The experiment is described as follows: compounds binding follistatin-related protein 3 – biochemical, small-molecule microarray, 635 nm fluorescence, primary screen (AID 1105).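 Further: score merges emission near 667 nm and signal to noise per printed spot across three slides.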 Particulars: FSTL3 binding, higher = more signal.
Sequence of Follistatin-related protein 3 (Homo sapiens) (O95633 whole entry, looked up): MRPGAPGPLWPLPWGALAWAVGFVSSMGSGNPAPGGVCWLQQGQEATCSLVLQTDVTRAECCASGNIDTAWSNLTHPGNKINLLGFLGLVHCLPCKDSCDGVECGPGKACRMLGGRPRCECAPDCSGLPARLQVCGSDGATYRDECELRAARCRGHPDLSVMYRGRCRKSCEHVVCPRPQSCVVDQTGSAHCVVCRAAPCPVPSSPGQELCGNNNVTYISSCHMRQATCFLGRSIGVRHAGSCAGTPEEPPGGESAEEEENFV
Experiment [9] deals with Dickkopf-related protein 1 (Homo sapiens) (UniProt O94907). The experiment is described as follows: small molecules binding DKK1 protein – biochemical, small-molecule microarray, 635 nm fluorescence scan, primary screen (AID 1106).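 Further: score merges emission near 667 nm with signal to noise over three replicate slides.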 The note with it: higher = more signal.
Sequence of Dickkopf-related protein 1 (Homo sapiens) (O94907 whole entry, looked up): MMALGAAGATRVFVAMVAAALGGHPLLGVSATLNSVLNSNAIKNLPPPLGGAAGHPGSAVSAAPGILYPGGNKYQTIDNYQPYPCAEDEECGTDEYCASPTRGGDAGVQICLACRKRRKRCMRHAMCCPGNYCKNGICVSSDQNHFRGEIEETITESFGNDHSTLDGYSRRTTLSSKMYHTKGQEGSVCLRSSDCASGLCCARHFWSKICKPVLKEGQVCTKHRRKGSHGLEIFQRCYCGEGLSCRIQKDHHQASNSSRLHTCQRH
Experiment [10] concerns Inhibin beta A chain (activin A). Nature of the experiment: small molecules binding activin A – biochemical, small-molecule microarray, 635 nm fluorescence scan, primary screen (AID 1107).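 Further: mouse activin A protein probed at 4.33 µg/mL on printed slides; score merges bound-protein fluorescence near 667 nm with spot signal-to-noise.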 The note with it: INHBA, higher = more signal.
The test system of experiment [11] is Human papillomavirus type 1a protein E7 (residues 44-93). The experiment is described as follows: small molecules binding HPV E7 44-93 – biochemical, small-molecule microarray, residues 44-93, 635 nm fluorescence, primary screen (AID 1108).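 Further: E7 fragment applied at 1 µg/mL in TBST for 1 h at 4 C; score combines spot fluorescence with its signal to noise ratio.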 Particulars: fluorescence 635 nm, higher = more signal.
A short description of experiment [12]: hepatitis C replication reporter changes, two-sided – Huh7 cells, luciferase reporter, HCV replication inhibitor project, primary screen (AID 1109).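 Further: huh7 hepatoma cells harbouring a luciferase neomycin HCV replicon reporter; luciferase luminescence as measure of HCV replicon replication; test concentration not given here.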 The note with it: Huh7 HCV replicon luciferase reporter, 48 h; higher = more signal.
Experiment [13] concerns the target Left-right determination factor 2 (Homo sapiens) (UniProt O00292). The experiment is described as follows: small molecules binding LEFTY2 protein – biochemical, small-molecule microarray, 635 nm fluorescence scan, primary screen (AID 1110). The note with it: higher = more signal.
The target of experiment [14] is Calmodulin-1 (Homo sapiens) (UniProt P0DP23). Nature of the experiment: small molecules binding calmodulin-1 with EGTA – biochemical, small-molecule microarray, Cy5-labelled CALM1, profiling panel (AID 1111).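 Further: labelled calmodulin applied in Tris saline Tween buffer holding calcium plus EGTA and DTT.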 The note with it: Cy5-CALM1 binding fluorescence, higher = more signal.
The target is the same in experiment [15]. Nature of the experiment: small molecules binding Ca-loaded calmodulin-1 – biochemical, small-molecule microarray, Cy5-labelled CALM1, plus calcium, artefact control for SMM control-protein annotation, profiling panel (AID 1112).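 Further: score merges spot fluorescence with signal to noise from triplicate slides.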 The note with it: Cy5-CALM1 binding fluorescence, higher = more signal.
Experiment [16] is described as follows: probe aWnt5a binding to arrayed compounds – biochemical, biotinylated probe, 635/667 nm fluorescence, primary screen (AID 1113).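 Further: score merges 667 nm fluorescence intensity with signal-to-noise per printed feature.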 Particulars: higher = more signal; small-molecule microarray, probe aWnt5a, fluorescence unless noted.
Experiment [17] in a line: probe aShh binding to arrayed compounds – biochemical, biotinylated probe, 635/667 nm fluorescence, primary screen (AID 1114).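 Further: probe is biotin-labelled aShh protein from a stem cell growth factor screen; measures binding of labelled protein to compounds printed on the slide; score merges feature fluorescence at 667 nm with signal-to-noise.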 Particulars: higher = more signal; small-molecule microarray, probe aShh, fluorescence unless noted.
Experiment [18] in a line: probe aNog binding to arrayed compounds – biochemical, biotinylated probe, 635/667 nm fluorescence, primary screen (AID 1115).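 Further: probe is biotinylated aNog protein used at 0.15 µg/mL for 1 h at 4 C; z-score combines 667 nm fluorescence of each spot with its signal to noise.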 Particulars: higher = more signal; small-molecule microarray, probe aNog, fluorescence unless noted.
Experiment [19] addresses Torsin-1A-interacting protein 1 (Homo sapiens) (UniProt Q5JTV8). The experiment is described as follows: compound microarray binding of lysate hLAP1 – cell lysate, small-molecule microarray, COS7 lysate, 635/667 nm fluorescence, primary screen (AID 1116). The note with it: 635 nm fluorescence, higher = more signal.
Experiment [20] has as its target Alpha-bungarotoxin (Bungarus multicinctus) (UniProt P60615). The experiment is described as follows: compounds binding labelled alpha-BTX control protein – biochemical, small-molecule microarray, Alexa647 label, 635/667 nm fluorescence, artefact control for SMM control protein annotation, profiling panel (AID 1117). The note with it: alpha-BTX-A647 binding fluorescence, higher = more signal.

The structures appear in SMILES notation. Activity calls are given as the source filed them.

Sequence of Torsin-1A-interacting protein 1 (Homo sapiens) (Q5JTV8 whole entry, looked up): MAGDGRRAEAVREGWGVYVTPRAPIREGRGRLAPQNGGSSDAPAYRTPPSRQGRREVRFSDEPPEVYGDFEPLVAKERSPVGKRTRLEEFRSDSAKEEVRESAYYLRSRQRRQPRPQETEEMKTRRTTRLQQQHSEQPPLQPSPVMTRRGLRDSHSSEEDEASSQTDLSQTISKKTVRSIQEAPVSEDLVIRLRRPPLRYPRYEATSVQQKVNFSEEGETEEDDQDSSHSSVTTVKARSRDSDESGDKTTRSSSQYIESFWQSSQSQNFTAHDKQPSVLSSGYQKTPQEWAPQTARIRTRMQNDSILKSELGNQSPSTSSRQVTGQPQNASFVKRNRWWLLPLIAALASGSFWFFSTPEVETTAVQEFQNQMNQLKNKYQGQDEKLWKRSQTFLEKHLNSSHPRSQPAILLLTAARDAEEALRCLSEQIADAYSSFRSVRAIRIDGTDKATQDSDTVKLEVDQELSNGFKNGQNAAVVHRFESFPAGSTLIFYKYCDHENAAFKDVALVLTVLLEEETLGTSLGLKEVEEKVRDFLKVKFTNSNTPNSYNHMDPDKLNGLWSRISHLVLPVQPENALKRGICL
Sequence of Left-right determination factor 2 (Homo sapiens) (O00292 whole entry, looked up): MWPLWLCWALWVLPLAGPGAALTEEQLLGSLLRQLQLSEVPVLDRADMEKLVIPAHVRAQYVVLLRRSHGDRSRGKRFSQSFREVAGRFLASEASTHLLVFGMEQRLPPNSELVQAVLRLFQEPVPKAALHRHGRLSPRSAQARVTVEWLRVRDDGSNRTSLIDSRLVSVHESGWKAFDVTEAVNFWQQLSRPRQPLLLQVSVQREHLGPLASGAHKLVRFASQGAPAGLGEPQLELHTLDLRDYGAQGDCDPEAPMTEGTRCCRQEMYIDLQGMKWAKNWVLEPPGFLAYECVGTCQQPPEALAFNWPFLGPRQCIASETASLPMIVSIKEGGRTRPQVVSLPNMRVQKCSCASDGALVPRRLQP
Sequence of Alpha-bungarotoxin (Bungarus multicinctus) (P60615 whole entry, looked up): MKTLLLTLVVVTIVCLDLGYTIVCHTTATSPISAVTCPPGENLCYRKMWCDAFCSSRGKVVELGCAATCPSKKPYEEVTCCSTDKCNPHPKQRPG
Sequence of Epidermal growth factor receptor (Homo sapiens) (P00533 whole entry, looked up): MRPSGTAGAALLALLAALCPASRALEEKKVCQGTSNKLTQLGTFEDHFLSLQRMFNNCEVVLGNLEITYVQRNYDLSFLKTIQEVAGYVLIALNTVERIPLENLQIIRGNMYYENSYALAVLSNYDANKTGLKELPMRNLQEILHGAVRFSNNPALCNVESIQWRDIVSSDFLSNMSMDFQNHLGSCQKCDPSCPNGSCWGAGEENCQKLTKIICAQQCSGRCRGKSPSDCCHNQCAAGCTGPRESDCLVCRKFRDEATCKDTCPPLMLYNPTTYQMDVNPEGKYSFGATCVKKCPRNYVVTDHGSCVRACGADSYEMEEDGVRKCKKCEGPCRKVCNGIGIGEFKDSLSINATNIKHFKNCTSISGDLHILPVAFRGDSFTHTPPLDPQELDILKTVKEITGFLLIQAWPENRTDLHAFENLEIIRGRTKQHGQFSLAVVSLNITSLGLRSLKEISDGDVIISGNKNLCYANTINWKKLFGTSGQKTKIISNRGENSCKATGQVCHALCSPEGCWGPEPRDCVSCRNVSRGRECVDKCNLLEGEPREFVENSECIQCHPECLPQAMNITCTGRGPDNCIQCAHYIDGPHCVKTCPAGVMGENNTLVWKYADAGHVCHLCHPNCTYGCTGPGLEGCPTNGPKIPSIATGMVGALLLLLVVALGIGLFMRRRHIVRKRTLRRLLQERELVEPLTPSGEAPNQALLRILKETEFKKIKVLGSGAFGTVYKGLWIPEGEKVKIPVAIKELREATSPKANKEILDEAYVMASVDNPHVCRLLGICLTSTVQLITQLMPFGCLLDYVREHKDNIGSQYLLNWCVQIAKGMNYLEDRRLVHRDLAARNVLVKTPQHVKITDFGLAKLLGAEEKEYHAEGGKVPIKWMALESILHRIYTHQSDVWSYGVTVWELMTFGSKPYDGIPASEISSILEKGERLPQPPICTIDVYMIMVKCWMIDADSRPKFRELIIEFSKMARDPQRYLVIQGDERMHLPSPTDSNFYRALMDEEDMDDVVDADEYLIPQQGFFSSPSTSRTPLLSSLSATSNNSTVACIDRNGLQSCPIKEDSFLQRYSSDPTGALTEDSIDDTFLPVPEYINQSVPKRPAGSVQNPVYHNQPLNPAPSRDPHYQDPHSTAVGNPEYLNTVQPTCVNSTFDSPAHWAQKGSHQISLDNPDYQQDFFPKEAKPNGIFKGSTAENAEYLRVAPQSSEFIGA

For `COC(=O)NCC=Cc1nc(CCC=CC(=O)O[C@H]2CC3CC(=O)O[C@@H](C=CCC(C)C)C[C@@H]4CC[C@H](C)[C@@H](C[C@@H](OC)C[C@H](C2)O3)O4)co1`, the composite z-score in experiment [1] is -0.466; in experiment [2], -0.445; in experiment [3], -0.42; in experiment [5] it was -0.512; in experiment [6] it was -1.21; in experiment [7], -0.633. Besides, the composite z-score is -0.65 in experiment [8]; -0.447 in experiment [9]; 0.846 in experiment [10]; -1.78 in [11]; -0.107 in experiment [13]; -0.421 in experiment [14]. Also, the composite z-score in [15] is -0.409; in [16], -0.179; in experiment [17] it was -0.345; in experiment [18] it was -0.0784; in experiment [19] it was 0.231; in experiment [20], -0.684. The z-score in [4] was 0.659 (inactive); in experiment [12] it was -3.46.
As to `CCCc1cc2c(n1Cc1ccco1)C(C)C1CN(C(=O)c3ccccc3)C(C)(C(=O)OC)C21` (stereo not given), the composite z-score is 1.16 in [1]; 1.6 in [2]; 1.52 in [3]; 0.505 in experiment [5]; 1.02 in experiment [6]; 0.437 in experiment [7]. For the same molecule, the composite z-score in experiment [8] came to 0.715; in experiment [9], 0.512; in experiment [10], 1.57; in [11], 0.0223; in experiment [13], 0.392; in experiment [14], 1.9. The composite z-score in [15] turned out to be 0.425; in experiment [16], 0.117; in experiment [17], 0.239; in [18] it was 1.65; in [19], 1.4; in experiment [20], 0.899. In addition, the z-score was 1.76 (inactive) in [4] and -1.28 in [12].
Take `OCc1ccc(C2=CC(c3cccs3)N(Cc3cccc(OC(F)(F)F)c3)CC2)cc1` (stereo not given): the composite z-score in experiment [1] was 0.916; in [2] it was -0.236; in experiment [3], -0.0613; in [5] it was -0.0615; in [6], -0.123; in experiment [7], -0.0657. For the same molecule, the composite z-score in experiment [8] is 0.107; in [9], 0.0824; in experiment [10] it was 1.18; in [11], -0.307; in [13], 0.198; in experiment [14] it was -0.573. Also, the composite z-score in [15] is -0.411; in experiment [16], -0.091; in experiment [17], -0.138; in experiment [18] it was -0.244; in experiment [19] it was 0.221; in [20], 0.934. In addition, the z-score in experiment [4] is -1.18 (inactive); in experiment [12], -1.07.
As to `O=P(c1ccccc1)(c1ccccc1)N1CC2(CC2)CC(O)(c2ccccc2)C1` (stereo not given), the composite z-score was 0.68 in experiment [1]; 0.704 in experiment [2]; 0.969 in experiment [3]; 0.11 in experiment [5]; -0.487 in experiment [6]; -0.48 in [7]. Besides, the composite z-score in experiment [8] is -0.672; in [9] it was -0.673; in [10] it was 0.72; in [11], 1.04; in experiment [13] it was -1.1; in experiment [14], 1.04. In addition, the composite z-score is 1.08 in experiment [15]; 0.435 in [16]; -0.0553 in [17]; 1.6 in experiment [18]; 1.58 in experiment [19]; 0.41 in experiment [20]. Also, the values for the z-score in [4] and in experiment [12] were -3.24 (inactive) and -1.06, respectively.
For the molecule `C[C@@H]1Cc2c(cnc3c2CN(C)CC3)CO1`, the composite z-score in experiment [1] was 0.0529; in experiment [2], -0.228; in experiment [3], -0.368; in experiment [5] it was 0.32; in experiment [6], -0.117; in experiment [7], 1.15. The composite z-score is 0.336 in [8]; 0.662 in experiment [9]; 1.09 in experiment [10]; -1.58 in experiment [11]; 0.894 in experiment [13]; -1.33 in experiment [14]. Besides, the composite z-score in experiment [15] was -0.882; in [16], -0.0221; in [17] it was 0.149; in [18], -0.0689; in experiment [19], -0.217; in [20], -0.138. Besides, the z-score is -0.377 (inactive) in experiment [4] and -0.491 in experiment [12].
With `CCCc1cc2c(n1CCO)C(C)C1CN(C(=O)c3ccccc3)C(C)(C(=O)OC)C21` (stereo not given), the composite z-score in experiment [1] was 0.677; in experiment [2], 1.76; in [3], 1.57; in experiment [5], 0.0807; in [6] it was -0.181; in experiment [7], -0.362. The composite z-score in experiment [8] was 0.0815; in experiment [9] it was -0.369; in experiment [10] it was 1.24; in experiment [11], -0.202; in [13], -0.258; in experiment [14], 2.45. Moreover, the composite z-score in experiment [15] is 1.06; in experiment [16], 0.353; in experiment [17], 0.0545; in experiment [18] it was 1.85; in [19], 2.26; in experiment [20], 2.61. The z-score in [4] is -1.08 (inactive); in experiment [12] it was -1.27.
As for `CN1CCc2nc(CO)c(CO)cc2C1`, the composite z-score in experiment [1] is -0.0844; in experiment [2], 0.0703; in [3], -0.445; in [5], 0.297; in experiment [6], 0.702; in experiment [7], 0.514. Also, the composite z-score in experiment [8] was 0.51; in experiment [9] it was 0.323; in [10], -0.0175; in [11], 0.22; in experiment [13], 0.357; in experiment [14], -0.192. In addition, the composite z-score was -0.657 in [15]; -0.117 in experiment [16]; -0.138 in experiment [17]; -0.104 in [18]; -0.115 in [19]; -0.0299 in experiment [20]. Besides, the values for the z-score in experiment [4] and in [12] were 0.261 (inactive) and -0.365, respectively.
`COC(=O)[C@H]1[C@H](c2ccccc2)C(=O)[C@]2(O)c3ccccc3O[C@@]12c1ccccc1`: the composite z-score in [1] is 0.219; in experiment [2], -0.291; in [3], -0.463; in [5] it was 0.37; in experiment [6], 0.423; in experiment [7], 0.437. Also, the composite z-score is 0.419 in experiment [8]; 0.314 in experiment [9]; -0.228 in experiment [10]; 0.304 in [11]; 0.832 in experiment [13]; 0.384 in experiment [14]. The composite z-score was -0.0524 in experiment [15]; -0.131 in [16]; 0.0048 in [17]; -0.293 in experiment [18]; 0.106 in experiment [19]; 0.0914 in experiment [20]. Further, the figures for the z-score in experiment [4] and in experiment [12] were -1.58 (inactive) and 0.0741, respectively.

For the origin of these results see PubChem BioAssay.
